# According to the supplement of paper PMC6555819:
# System: PPARg:RXRa 270nM:90nM, anti-RXR (NR concentration 270 nM, RXRa partner concentration 90 nM)
# Experiment: PBM binding z-score (relative to random genomic background probes); higher = stronger binding; sequences stand for … in GC…GCGATTGACAGCGTAGAATGAAGG
# Procedure, shortened: (§1)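 Binding z-scores take random background probes as their reference. They come from custom Agilent 4×180K protein-binding microarrays incubated 1 h with ligand-free nuclear receptor dimers, with antibodies against each partner (one per run) detecting binding. Scanned fluorescence was regression-normalized.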
row,Sequence,PBM binding z-score
1,TTACCAAGGTGAAGGTCGTTGACCCCTCTGTAGA,4.59
2,TAGCCTAGGTCAGACCGGGCCAGTATACGCTATA,0.617
3,CCTTACGGGTCAAGATTATAGCACGGGTGGTACG,3.6
4,CGAACTAGGTCACGAAAGGTCAAAGTCGAATGAC,8.46
5,ATCTCTAGGTAAAGTTAGTTCAGTGAATGCAAAT,1.07
6,AATACAGGGTCATCCTAGGCCAGAGTACGCACAG,5.93
7,TCTATTAGTTGAGTAGGGCAACCGAAACAGCGGA,1.65
8,TTTAGCAGGCCAGAGGGTCACTCAAGAGGTACGG,2.99
9,TCATATAGGTAAATCCTAGGTGAAAGTCCGATCT,2.16
10,CCTTACGGGTCACTCCAGGTAATAGCATCGGAGT,3.97
11,CCTTACGGGTCACTGACAAGTTATAGCATTTGGA,4.4
12,CCTACTGGACCAAAAAGGTCATTGATGCCGATAA,3.38
13,CGTCCAAGGTCAATGCTATGTCAGTGAAAGCATT,4.41
14,CCGACTGGGGCAGAAAGGCTACCATACCATCCGG,-0.0777
15,CGAACGAGGGCATGATTTGATAGCAAATGCCGAT,0.441
16,CGTCCAAGGTTAGAGAGGTCAGTGAATGCCGAGT,1.66
17,GCGACTGGGGCAAAGCAGGTTAACATAAGGTTGG,1.19
18,CCTACTGGGCCATTCAGAGGTCATTTATCATATG,2.85
19,AGTCAAAGTTCACTAGGTAACGTAAGATTCAGCT,6.5
20,TGTCACAGTTCAAAGGTAACGTAAGTATCCACAC,4.67

row,Sequence,PBM binding z-score
1,TCTAGATGGTCACGGAGGTCACACACGACGGGTA,4.36
2,ATCTCTAGGTAACCAAGTTAAGTGAATGCCGAAC,0.507
3,ACTAGCAGGCCAAGGGGCACTCAAGATTAGTCCG,4.46
4,GCTGCTAGGTCAACTGATGCTCAGCTAAAGCTCG,3.35
5,TCTACTAGGTCAACGATGGTCAGCTAATCTGCTA,6.03
6,AGAACGAGGGCAATGAGGTGATAGCACGGGTGGC,1.46
7,ACTATTACTTGAGACGAGGGCAACCGATAGGTTG,0.46
8,GGAACGTGGGCATTCGAGTTGATAGCATGGCGAT,-0.631
9,CGAACGAGGGCATGAGTTGATAGCGAATGCCGAT,1.65
10,AGTCCAAGTTCATCTAGGTAACGTAAGATATGCT,1.61
11,GCTAGTTGGTCAGTATAAGGTCACACACCGGTCG,2.09
12,TCGAGTAGGTAAGGGGCATTCAGAATGGCGTCGA,1.71
13,GCTAGCAGGACATTTGGGTCACTCAATGACGGGC,0.479
14,TAACCAAGGTGAAGGTCGTTGATCCCTCTGTAGA,3.53
15,TAGCCTAGGTCAGATCGGGCCAATATACGCTATA,0.613
16,ATCTCTAGGTAAAGATAGTACAGTGAATGCAAAT,0.762
17,CAAACTAGGTGAAAGGTCAAAGTCGAGCCAACCA,11.5
18,CCTCGCAGGACAACAGGAGGTCAGAGCTGCCAGA,-0.0198
19,ACTAGCAGGCCAAGTTTTGGTCACTCAAACAAAG,-0.261
20,ACTAGCAGGCCAAGGGTCGCTCAAGATTAGTCCG,6.2

# System: PPARg:RXRa 30nM:10nM, anti-RXR (NR concentration 30 nM, RXRa partner concentration 10 nM)
# Experiment: as above
# Procedure, shortened: as §1
row,Sequence,PBM binding z-score
1,TTACCAAGGTGAAGGTCGTTGACCCCTCTGTAGA,2.37
2,TAGCCTAGGTCAGACCGGGCCAGTATACGCTATA,-0.277
3,CCTTACGGGTCAAGATTATAGCACGGGTGGTACG,1.65
4,CGAACTAGGTCACGAAAGGTCAAAGTCGAATGAC,6.75
5,ATCTCTAGGTAAAGTTAGTTCAGTGAATGCAAAT,0.112
6,AATACAGGGTCATCCTAGGCCAGAGTACGCACAG,2.82
7,TCTATTAGTTGAGTAGGGCAACCGAAACAGCGGA,3.14
8,TTTAGCAGGCCAGAGGGTCACTCAAGAGGTACGG,1.1
9,TCATATAGGTAAATCCTAGGTGAAAGTCCGATCT,3.66
10,CCTTACGGGTCACTCCAGGTAATAGCATCGGAGT,1.47
11,CCTTACGGGTCACTGACAAGTTATAGCATTTGGA,1.41
12,CCTACTGGACCAAAAAGGTCATTGATGCCGATAA,1.31
13,CGTCCAAGGTCAATGCTATGTCAGTGAAAGCATT,1.02
14,CCGACTGGGGCAGAAAGGCTACCATACCATCCGG,-0.705
15,CGAACGAGGGCATGATTTGATAGCAAATGCCGAT,0.141
16,CGTCCAAGGTTAGAGAGGTCAGTGAATGCCGAGT,-0.029
17,GCGACTGGGGCAAAGCAGGTTAACATAAGGTTGG,0.0162
18,CCTACTGGGCCATTCAGAGGTCATTTATCATATG,0.841
19,AGTCAAAGTTCACTAGGTAACGTAAGATTCAGCT,3.74
20,TGTCACAGTTCAAAGGTAACGTAAGTATCCACAC,1.68

row,Sequence,PBM binding z-score
1,TCTAGATGGTCACGGAGGTCACACACGACGGGTA,3.7
2,ATCTCTAGGTAACCAAGTTAAGTGAATGCCGAAC,0.346
3,ACTAGCAGGCCAAGGGGCACTCAAGATTAGTCCG,2.5
4,GCTGCTAGGTCAACTGATGCTCAGCTAAAGCTCG,0.299
5,TCTACTAGGTCAACGATGGTCAGCTAATCTGCTA,4.97
6,AGAACGAGGGCAATGAGGTGATAGCACGGGTGGC,-0.142
7,ACTATTACTTGAGACGAGGGCAACCGATAGGTTG,0.448
8,GGAACGTGGGCATTCGAGTTGATAGCATGGCGAT,-0.7
9,CGAACGAGGGCATGAGTTGATAGCGAATGCCGAT,0.171
10,AGTCCAAGTTCATCTAGGTAACGTAAGATATGCT,0.523
11,GCTAGTTGGTCAGTATAAGGTCACACACCGGTCG,0.612
12,TCGAGTAGGTAAGGGGCATTCAGAATGGCGTCGA,1.19
13,GCTAGCAGGACATTTGGGTCACTCAATGACGGGC,-0.424
14,TAACCAAGGTGAAGGTCGTTGATCCCTCTGTAGA,2.15
15,TAGCCTAGGTCAGATCGGGCCAATATACGCTATA,-0.00847
16,ATCTCTAGGTAAAGATAGTACAGTGAATGCAAAT,0.819
17,CAAACTAGGTGAAAGGTCAAAGTCGAGCCAACCA,15.3
18,CCTCGCAGGACAACAGGAGGTCAGAGCTGCCAGA,-0.833
19,ACTAGCAGGCCAAGTTTTGGTCACTCAAACAAAG,-0.692
20,ACTAGCAGGCCAAGGGTCGCTCAAGATTAGTCCG,3.7
